Source: PubChem (National Center for Advancing Translational Sciences (NCATS))
An excerpt weighted towards active compounds, which were near 2.4% of everything screened.
D2 antag – D2 dopamine receptor (human) antagonism; P14416; HEK293 TREx D2 cells, calcium flux, dopamine EC80; inhibition, % at 10 µM; 340,000 tested, 2% active; in the data active = inhibition above about 30%; inactive = below that, where a call was filed; also: 0% is about no effect
Target sequence (P14416 whole entry, looked up): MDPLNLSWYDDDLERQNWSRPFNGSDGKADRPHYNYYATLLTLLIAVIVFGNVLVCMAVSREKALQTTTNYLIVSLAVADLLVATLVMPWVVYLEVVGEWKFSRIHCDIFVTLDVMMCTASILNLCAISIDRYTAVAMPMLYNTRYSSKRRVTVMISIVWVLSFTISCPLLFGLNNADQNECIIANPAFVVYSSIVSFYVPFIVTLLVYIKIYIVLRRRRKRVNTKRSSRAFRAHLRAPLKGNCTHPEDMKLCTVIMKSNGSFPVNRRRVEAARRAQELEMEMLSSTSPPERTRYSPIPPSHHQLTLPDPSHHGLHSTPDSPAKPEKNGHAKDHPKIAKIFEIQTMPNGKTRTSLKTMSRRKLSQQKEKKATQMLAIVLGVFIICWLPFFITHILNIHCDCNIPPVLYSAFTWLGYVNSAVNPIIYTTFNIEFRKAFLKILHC
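Read-out: kinetic calcium fluorescence (1 cycle/s) in inducible HEK293 T-REx D2 cells after an EC80 dopamine addition that followed 180 s compound preincubation. Loss of the dopamine response indicates antagonism.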
D2 PAM-1 – D2 dopamine receptor (human) potentiation; P14416; HEK293 T-REx D2, calcium flux, EC20 dopamine potentiation; potentiation, % at 10 µM; 340,000 tested, 0.34% active;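 active = potentiation over 3 SD above the plate norm, cut at about 30% in these data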; also: 0% is about no effect
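Cells plated with tetracycline inducer and held overnight at 30 C; calcium dye loaded 30–90 min at room temperature; baseline taken, compound added and read 180 s; EC20 dopamine then added and read 180 s.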
D2 ag-1 – agonists of human D2 dopamine receptor; P14416; HEK293 T-REx D2 cells, calcium flux agonist mode; activation, % at 2 µM; 340,000 tested, 0.53% active; AID 485358;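 active = activation over 3 SD above normal in the single-dose calcium agonist read, cut at about 30% in these data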; also: 0% is about no effect
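Agonism scored from kinetic calcium signal (1 read/sec, 180 s) following compound pin transfer, after a 10 s baseline. Cells: HEK293 Trex line expressing inducible D2 receptor coupled to calcium, dye-loaded after overnight culture at 30 C.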
D2 PAM-2 – human D2 receptor positive allosteric modulation; P14416; DiscoveRx D2 beta-arrestin cells, luminescence, 90 min; 100% = 57 uM dopamine signal; potentiation, % (test concentration not listed); 360,000 tested, 0.23% active; AID 624464; in the data active = potentiation above about 50%
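D2 cells co-treated with compound plus 50 nM dopamine (EC20) for 90 min at 37 deg C to detect potentiation. Beta-arrestin recruitment was read as enzyme-fragment luminescence after 1 h at ambient temperature. Full response was set by 57 uM dopamine.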
D2 ag-2 – human D2 receptor agonism in beta-arrestin assay. AID 624465. 360,000 tested, 0.084% active. activation, % (no concentration beside the values). DiscoveRx PathHunter D2 beta-arrestin, luminescence, 90 min; 100% = 57 uM dopamine signal. P14416; in the data active = activation above about 40%
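DiscoveRx PathHunter D2 beta-arrestin cells (2,100/well) attached overnight, then compound-stimulated 90 min at 37 C in HBSS/10 mM HEPES/0.1% Tween-20 buffer; beta-galactosidase complementation read by luminescence after 1 h at ambient temperature. Dopamine 57 uM final (EC100) as control.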
Numbers without * were called inactive; ? = inconclusive; · = no result shown.

SMILES	D2 antag	D2 PAM-1	D2 ag-1	D2 PAM-2	D2 ag-2
CCCCN(CC)CCNC(=O)c1cc2c(=O)n(CC)c3ccccc3c2s1	36*	8	-3	-19	-2
Cc1cccc(S(=O)(=O)c2c(N)n(Cc3ccco3)c3nc4ccccc4nc23)c1	4	45*	3	-9	-3
CCc1ccc(-c2cc(C)no2)cc1S(=O)(=O)NCCc1ccccc1	30*	-1	1	-5	4
COc1ccccc1/C=C/C(=O)NCC(=O)N/N=C/c1cc(Br)ccc1OC	64*	-10	0	-12	-1
COc1cccc(CNC(=O)Cn2cc3c(n2)-c2c(oc(C(=O)N4CCOCC4)c2C)CC3)c1	·	-1	0	·	·
O=C1c2cccc3c(O)ccc(c23)C(=O)N1Cc1ccco1	20	8	61*	29	12
CCCCN(CC)CCCNC(=O)c1ccc2c(c1)N(Cc1ccc(C)cc1)C(=O)c1ccccc1S2	·	-4	0	·	·
COC1OC2COC(c3ccccc3)OC2C(OC(C)=O)C1OC(C)=O (stereo unspecified)	·	·	·	-8	-2
Cc1nc2ccc(NC(=O)COc3ccccc3)cc2s1	3	-1	1	-5	1
COc1cccc(CN(Cc2ccccc2F)S(=O)(=O)c2ccc(S(=O)(=O)NCc3ccccc3)cc2)c1	43*	4	2	-8	3
CC(=O)OC(C)CS(=O)(=O)c1ccccc1 (stereo unspecified)	30*	26	0	0	-3
CCOCCCNC(=O)c1ccc2c(c1)N(CC)C(=O)c1ccccc1S2=O (stereo unspecified)	17	-28	1	-31	-7
COc1ccc(CCNC(=O)CSC2=NS(=O)(=O)c3ccccc3N2)cc1OC	-3	3	0	-17	0
COc1ccc(C(CNC(=O)c2ccc3c(c2)OCCO3)N(C)C)cc1 (stereo unspecified)	45*	·	2	-15	-1
CSc1ccccc1C(=O)NCC1CCCO1 (stereo unspecified)	2	2	0	-3	0
N/C(=N\OC(=O)c1cccc(F)c1)c1ccccc1	-2	5	0	57*	?
CC(C)C[C@@H](CO)N1CCN(Cc2ccccc2)CCC1=O	·	1	·	-9	-3
C/C=C\C=C/C(=O)Nc1cccc(C2=NOC3(C2)C[C@@H](C(N)=O)N(C(=O)C2(C)CC2)C3)c1 (stereo partly specified)	-1	4	0	-5	-1
c1ccc(Cn2nnnc2C(c2cccs2)N2CCSCC2)cc1 (stereo unspecified)	33*	-13	0	-11	-2
Cc1nc2c(-c3ccccc3)c(C)[nH]n2c(=O)c1Cc1ccccc1	43*	-19	0	-13	5
C=CCn1c(Sc2ccccc2)nc2c1c(=O)[nH]c(=O)n2C	-11	1	1	-6	-3
CCN1CCCC1CNC(=O)c1cc2c(OC)c(OC)c(OC)cc2[nH]1 (stereo unspecified)	83*	-23	0	-13	0
O=C(NCCc1ccccc1)C1CCN(S(=O)(=O)c2cccc3nsnc23)CC1	-14	2	-1	-19	-1
COc1ccc(CN2CCN(Cc3ccccc3F)CC2)c(OC)c1	5	-4	-2	-16	-4
COc1cc(COCC(O)CN2CCN(Cc3ccccc3)CC2)cc(OC)c1OC (stereo unspecified)	6	-20	0	-9	-1
SMILES	D2 antag	D2 PAM-1	D2 ag-1	D2 PAM-2	D2 ag-2
CCOc1ccc(Cn2c3ccc(OC)cc3c3nc4ccccc4nc32)cc1	5	3	2	9	1
CC(C)(C)CN1CCC(Oc2cccc(C(=O)N3CCNC(=O)C3(C)C)c2)CC1	32*	7	0	-13	-4
CC1=CC(C)(C)Nc2ccc(OC(=O)c3ccco3)cc21	-3	1	1	51*	7
COc1ccccc1N1CCN(C(=O)C2CCN(S(=O)(=O)c3ccc4c(c3)CC(C)N4C(C)=O)CC2)CC1 (stereo unspecified)	-13	-12	1	-9	-2
COc1ccc(-c2c(C)nn3c(N4CCN(c5ccccc5F)CC4)cc(C)nc23)cc1OC	·	2	1	·	·
COc1cc(C(C)=O)ccc1OCC(O)CN1CCN(c2ccc(C)cc2C)CC1 (stereo unspecified)	4	-20	-2	-14	-2
Cc1cccc(NC(=O)CN(C)CC(=O)NC(c2ccccc2)c2ccccc2)c1C	33*	-5	-1	-16	0
CN1CCc2c(c3ccccc3n2C)C1	61*	-20	1	-45	-1
CN(C)CCN(Cc1cc2cc3c(cc2[nH]c1=O)OCCO3)C(=S)NCC1CCCO1 (stereo unspecified)	41*	-1	0	1	1
FC(F)(F)c1cccc(N2CCN(Cc3cccnc3)CC2)c1	76*	-18	2	-34	1
Cc1cc(NC(=S)NC(=O)c2ccccc2)ccc1-c1cc2ccccc2oc1=O	63*	-9	-1	-1	1
COc1ccc(CC(=O)NNC2=Nc3cccc4cccc2c34)cc1	27	-23	0	-20	-2
COc1ccccc1NC(=O)CNC(c1ccccc1)c1ccccc1	36*	·	-1	-6	-3
COc1cc2c3nnc(-c4ccc(F)cc4)c-3cn(Cc3ccccc3)c2cc1OC	29	1	0	7	50*
CC(=O)N1CCN(C(=O)c2ccc(Cl)c(S(=O)(=O)N3CCCCCC3)c2)CC1	32*	7	1	-6	1
Cc1cc(Cl)ccc1NC(=O)CN1CCN(C(=O)c2ccco2)CC1	4	4	1	4	2
Cc1noc(C)c1C(=O)Nc1ccccc1C(=O)NCCc1ccccc1	1	8	1	-7	1
O=C(Cn1cc(/C=N/O)c2ccccc21)N1CCOCC1	39*	-5	1	-9	-5
O[Si](CCCN1CCCCC1)(c1ccc(F)cc1)C1CCCCC1 (stereo unspecified)	124*	-27	1	-26	-3
Cc1ccc(CNC(=O)CN2N=C(c3ccc(C)cc3)CCC2=O)cc1	·	21	1	·	·
CN1CCN(S(=O)(=O)c2cc([N+](=O)[O-])ccc2Cl)CC1	3	1	0	28	4
CC1CC(C)CN(CCCNC(=O)CN2C(=O)CSc3ccc(S(=O)(=O)N4CCCCC4)cc32)C1 (stereo unspecified)	52*	-3	0	-38	-4
COc1ccccc1/C=C/CN1CCC(n2nccc2NC(=O)CCc2ccccc2)CC1	35*	0	0	-13	-6
CCOc1ccc(CN2CCC(n3nccc3NC(=O)c3ccccc3OC)CC2)cc1	38*	-26	0	-39	-5
